This is part of a sample that, as a whole, favours compounds with a hit. Of some 83,000 tested, about 20% had one in any assay.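 48-hour exposure, single concentration, 96-well plates; percent growth endpoint where 0 means no net growth. Active: below 10.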 Values without a mark were called inactive. The source made the active and inactive calls.
What was measured:
Assay in all cases: NCI-60 one-dose screen, 48 h (100 = growth as untreated, 0 = no growth, -100 = all killed)
DU-145 prostate = conditions: 10 µM unless noted
K-562 leukemia = conditions: 10 µM unless noted
MALME-3M melanoma = conditions: 10 µM unless noted
MDA-MB-231 breast = conditions: 10 µM unless noted
RXF 393 renal = conditions: 10 µM unless noted
SF-268 CNS = conditions: 10 µM unless noted
SF-295 CNS = conditions: 10 µM unless noted
SF-539 CNS = conditions: 10 µM unless noted
UACC-257 melanoma = conditions: 10 µM unless noted
M14 melanoma = conditions: 10 µM unless noted
HCT-15 colon = conditions: 10 µM unless noted
HT29 colon = conditions: 10 µM unless noted
SNB-75 CNS = conditions: 10 µM unless noted
SNB-19 CNS = conditions: 10 µM unless noted
U251 CNS = conditions: 10 µM unless noted
PC-3 prostate = conditions: 10 µM unless noted
SK-MEL-5 melanoma = conditions: 10 µM unless noted
UACC-62 melanoma = conditions: 10 µM unless noted
LOX IMVI melanoma = conditions: 10 µM
SK-MEL-28 melanoma = conditions: 10 µM unless noted

| Compound | growth (DU-145 prostate) | growth (K-562 leukemia) | growth (MALME-3M melanoma) | growth (MDA-MB-231 breast) | growth (RXF 393 renal) | growth (SF-268 CNS) | growth (SF-295 CNS) | growth (SF-539 CNS) | growth (UACC-257 melanoma) | growth (M14 melanoma) | growth (HCT-15 colon) | growth (HT29 colon) | growth (SNB-75 CNS) | growth (SNB-19 CNS) | growth (U251 CNS) | growth (PC-3 prostate) | growth (SK-MEL-5 melanoma) | growth (UACC-62 melanoma) | growth (LOX IMVI melanoma) | growth (SK-MEL-28 melanoma) |
| --- | --- | --- | --- | --- | --- | --- | --- | --- | --- | --- | --- | --- | --- | --- | --- | --- | --- | --- | --- | --- |
| COc1cc2c3c(n(CCCN4CCC[C@@H]4CO)c(=O)c2cc1OC)-c1cc2c(cc1C3=O)OCO2 | -100% (active) | 2.24% (active) | -85.6% (active) | -93.3% (active) | -66.5% (active) | -60.8% (active) | -86% (active) | -98.2% (active) | 71.2% | -85.9% (active) | -90.9% (active) | -95.2% (active) | -83.4% (active) | -90.1% (active) | -95.1% (active) | -17.8% (active) | -90.8% (active) | 11.7% | -98.7% (active) | -92.1% (active) |
| O=C(COc1ccc(NC(=O)Nc2ccc(Cl)c(Cl)c2)cc1)N=Nc1c(O)[nH]c2ccc(Br)cc12 | -30.1% (active) | 7.78% (active) | -85.4% (active) | -59.3% (active) | -54.3% (active) | 1.44% (active) | -68.3% (active) | -90.8% (active) | -76.5% (active) | -63.8% (active) | 27% | -46.2% (active) | 7.51% (active) | -5.58% (active) | -84.7% (active) | -16.6% (active) | -89% (active) | -35.5% (active) | – | -77% (active) |
| CN(C)c1nc(NCCNS(=O)(=O)c2ccc(C3=Nc4c(N)nc(N)nc4NC(c4ccc(F)cc4)C3)cc2)nc(Nc2ccc(F)cc2)n1 (stereo not drawn) | 54.2% | 3.61% (active) | 47.1% | 20.8% | 16.5% | 31.9% | 57.3% | -25.3% (active) | 59.3% | 28% | 44.7% | 10% | 58.6% | 46.1% | 31.6% | 18.9% | 21.3% | 45.2% | -40% (active) | 55.4% |
| CCOC(=O)C(N=Nc1ccc(S(=O)(=O)N=C(N)N)cc1)C(C)=O (stereo not drawn) | 111% | 94.1% | 129% | 107% | 105% | 101% | 125% | 104% | 126% | 124% | 108% | 107% | 74.3% | 101% | 98.6% | 98.5% | 102% | 99.2% | 109% | 109% |
| COc1ccc(NC(=O)[C@H](CO)NC(=O)OC(C)(C)C)cc1C(=O)Nc1cccc(C2CC(=O)c3c(cc(OC)c(OC)c3OC)O2)c1 (stereo partly drawn) | 58.4% | 28.4% | 61.4% | 41.9% | 53% | 65.1% | 69.1% | 79.1% | 75.3% | 66% | 33% | 49.4% | 51.4% | 69.2% | 61.9% | 49.8% | 27.9% | 49.1% | – | 71.4% |
| c1ccc(-c2csc(Nc3cccc(Nc4nc(-c5ccccc5)cs4)c3)n2)cc1 | 58.9% | 26.6% | 52.8% | 48% | 63.8% | 40.6% | 37.6% | 57.7% | 46.1% | 47.8% | 30.5% | 39.4% | 48.6% | 58% | 51.2% | 32.1% | 21% | 50.3% | – | 60.9% |
| CC(=O)Nc1ccc(C(=O)NC(=S)Nc2ccc(S(N)(=O)=O)cc2)cc1 | 105% | 86.6% | 89.9% | 99.3% | 93.2% | 97.1% | 102% | 90.7% | 95.2% | 93.6% | 106% | 92.6% | 78.1% | 98.4% | 94.2% | 97.9% | 88.3% | 86.9% | – | 97% |
| CC(=O)Oc1ccc(/C=C/C(=O)N[C@@H](Cc2ccccc2)C(O)C(=O)NCc2ccccc2)cc1OC(C)=O (stereo partly drawn) | 90.5% | 77.1% | 87.4% | 72.7% | 104% | 68% | 100% | 71.2% | 90.8% | 85.3% | 78.1% | 113% | 61.3% | 83.5% | 73.8% | 76.9% | 81.8% | 96.1% | – | 88.4% |
| Cc1cc2nc3c4ccccc4n(CCCN(C)C)c3nc2cc1C | 2.68% (active) | -4.14% (active) | -89.6% (active) | -23.4% (active) | -62.1% (active) | -38.6% (active) | -30.4% (active) | -69.4% (active) | -81.2% (active) | -74.4% (active) | -10.1% (active) | -3.59% (active) | -97.8% (active) | -8.61% (active) | 1.33% (active) | -32% (active) | -94.4% (active) | -90.4% (active) | – | -71.1% (active) |
| CCOP(=O)(OCCCl)c1nc(-c2ccc(C)cc2)oc1NCc1ccccc1 (stereo not drawn) | 96% | 50.3% | 102% | 65.1% | 84.4% | 73.7% | 79.9% | 87.2% | 92.6% | 86.3% | 57.6% | 81.7% | 69.9% | 65.8% | 74.6% | 44.4% | 84.8% | 60.4% | – | 108% |
| S=C(Nc1ccc(OCc2nc3ccccc3[nH]2)cc1)NC1CCCCC1 | 98.4% | 108% | 67.6% | 100% | 147% | 106% | 74.4% | 79.5% | 95.5% | 105% | 106% | 102% | 99.1% | 94% | 97% | 95.8% | 92.3% | 77.6% | – | 85.2% |
| COc1ccc(C2=NN(C(C)=O)C(c3ccc(OCc4ccc(Cl)cc4)c(OC)c3)C2)cc1OC (stereo not drawn) | 51.3% | 31% | 48.1% | 69.6% | 52.9% | 47.1% | 37.8% | 63.8% | 40.2% | 54.2% | 27.9% | 40.1% | 61.3% | 51.4% | 46.8% | 23.6% | -9.52% (active) | 34% | – | 56.8% |
| COc1ccc(C(=O)/C=C/c2ccc(OCc3ccc(F)cc3)c(OC)c2)cc1OC | 1.63% (active) | 7.71% (active) | 61.4% | 11.1% | 18.7% | 24.3% | 15.6% | -38.6% (active) | 33.6% | 38.1% | 10.2% | 10.7% | -15% (active) | 15.4% | 10.1% | 24% | 17.8% | 18.8% | – | 46.8% |
| O=C1NC(=O)/C(=C/c2ccccc2OCc2cc3ccccc3nc2Cl)S1 | 90.5% | 84.6% | 82.8% | 64.2% | 72.8% | 58.7% | 72% | 70.8% | 89.4% | 120% | 84% | 108% | 46.9% | 39.2% | 58% | 112% | 67.6% | 52% | – | 102% |
| COc1ccc(/C=C/c2n(Cc3ccc4ccccc4c3)c3ccccc3[n+]2Cc2ccc3ccccc3c2)cc1 | -93.1% (active) | 1.11% (active) | -85.7% (active) | -86.5% (active) | -74.7% (active) | -80.5% (active) | -95.8% (active) | -95.5% (active) | -91.7% (active) | -88.3% (active) | -76.9% (active) | -97.1% (active) | -95.7% (active) | -94.6% (active) | -94.3% (active) | -25.1% (active) | -97.6% (active) | -90.5% (active) | – | -89% (active) |
